Source: PubChem
Most compounds without a hit are left out; they make up all but 9.4% or so of the library.
ALDH1A1 block: inhibitors of human aldehyde dehydrogenase 1A1 | Purified ALDH1A1, NADH fluorescence, propionaldehyde substrate | P00352 | AID 1030 | Potency, µM (top dose mostly 75.3 µM), for inactives: at the highest dose activity, negative = inhibition, most hits filed as inhibitors | actives 7.3% (n = 220,000); active = well fitted inhibition curve with a large enough effect, not every such curve was filed as active; inconclusive = small, poorly fitted or top-dose-only effect, or another doubt; inactive = no such curve, though single readings can be large or run the other way;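 note: potency is the fitted concentration of half-maximal effect; plate controls were no enzyme wells and a reference inhibitor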
HPGD block: HPGD (human) dehydrogenase inhibition; P15428; purified HPGD, NADH fluorescence kinetic, PGE2 substrate; Potency, µM, without a hit: at the highest dose activity change, negative = inhibition, usual class: inhibitors; actives 4.3% (n = 150,000); AID 894; active = well fitted inhibition curve with a large enough effect, not every such curve was filed as active; inconclusive = small, poorly fitted or top-dose-only effect, or another doubt; inactive = no such curve, though single readings can be large or run the other way; note: potency is the fitted concentration of half-maximal effect; % is set by controls: 0 for no effect and ±100 for the full control effect
Target sequence (P15428 whole entry, looked up): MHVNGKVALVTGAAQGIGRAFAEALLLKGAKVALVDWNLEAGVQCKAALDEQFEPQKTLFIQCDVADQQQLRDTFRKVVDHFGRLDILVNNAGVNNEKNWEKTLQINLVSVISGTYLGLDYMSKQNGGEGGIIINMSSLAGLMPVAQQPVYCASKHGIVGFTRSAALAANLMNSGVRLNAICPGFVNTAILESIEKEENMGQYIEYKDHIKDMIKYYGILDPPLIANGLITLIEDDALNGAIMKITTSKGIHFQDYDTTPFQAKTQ
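20 nM HPGD preincubated 15 min at room temperature with compound in 50 mM Tris-HCl pH 8, 0.01% Tween 20. Started with 1 mM NAD+ and 30 uM prostaglandin E2; NADH fluorescence (360/450 nm) read 5 times over 30-s intervals, last minus first.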
IMPase Li cell: cell-permeable IMPase inhibitors with lithium potentiation. CHO-M1 cells, IP1 TR-FRET (IP-One), carbachol + lithium. Potency, µM (series often up to 59.4 µM), for inactives: at the highest dose activity, negative = IMPase inhibition, most hits filed as inhibitors. actives 0.35% (n = 210,000);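 note: IP1 builds up when IMPase is blocked and the TR-FRET signal falls; potency is the fitted concentration of half-maximal effect; plate controls were basal vehicle for no effect and high inhibitor control for full effect; nearly all actives have a fitted effect of over 50% in size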
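IP1 accumulation measured by competitive TR-FRET in lysed CHO-M1 cells after 30 min compound exposure at 37C, with a small lithium addition to potentiate weak responses. Hill-equation AC50 from ratio and donor-channel data.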
IMPase cell inh: IMPase inhibition in cells; P97697; CHO-M1 cells, IP1 accumulation, HTRF TR-FRET ratio; 120,000 tested, under 10 active; inhibition (IP1 accumulation), % at 46.1 µM; active = well fitted curve in the direction sought with a large enough effect in the signal ratio, not every such curve was filed as active; inconclusive = small, poorly fitted or top-dose-only effect, or a change in a side signal; inactive = no such curve, though single readings can be large or run the other way; the % refers to the signal ratio;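 note: cells stimulated with carbachol in lithium chloride buffer; plate controls were DMSO basal wells for no effect and reference inhibitor wells for full effect; higher means more IMPase inhibition seen as more IP1 and lower FRET ratio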
Target sequence (P97697 whole entry, looked up): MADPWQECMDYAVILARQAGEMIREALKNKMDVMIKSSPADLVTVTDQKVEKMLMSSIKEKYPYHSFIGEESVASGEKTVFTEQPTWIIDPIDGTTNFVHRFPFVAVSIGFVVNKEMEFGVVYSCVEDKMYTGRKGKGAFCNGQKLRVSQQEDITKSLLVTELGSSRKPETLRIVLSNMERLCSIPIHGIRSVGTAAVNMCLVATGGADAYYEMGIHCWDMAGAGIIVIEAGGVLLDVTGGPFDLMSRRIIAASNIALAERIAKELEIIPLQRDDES
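CHO-M1, 2000 cells/well, cultured 16–30 h; cpd up to 46 uM; carbachol (50 uM solution, stimulation buffer w/ 50 mM LiCl, pH 7.4), 30 min 37C; IP-One TR-FRET, 10 min RT; Ex 320/Em 665, 620; Hill-fit AC50.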
HTT cytoprotect: protects HTT-Q103 PC12 cells, measured by ATP | actives 0.14% (n = 230,000) | PC12 HTT-Q103 induced, cytoprotection, ATP luminescence, 40 h | Potency, µM (series often up to 56.4 µM), for inactives: cytoprotection (ATP increase), usual class: activators; note: potency is the fitted concentration of half-maximal effect; % of control where 0% means no effect; nearly all actives have a fitted effect of over 45% in size
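Quantitative HTS on tebufenozide-induced (100 nM) PC12 cells expressing HTTQ103 exon 1–GFP; compounds tested as a concentration series; survival measured via cellular ATP.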
HTT aggregate: inhibitors of mutant huntingtin aggregate formation in PC12 cells; PC12 HttQ103-GFP aggregates, Acumen cytometry, 40 h; Potency, µM (titrated, usually from 46.1 µM), inactives show at the highest dose activity change, negative = inhibition, hits mostly inhibitors; actives 1.1% (n = 220,000); AID 1688; note: potency is the fitted concentration of half-maximal effect; % is set by controls: 0 for no effect and ±100 for the full control effect; nearly all actives have a fitted effect of over 60% in size
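Steps: seed 1500 PC12 HTTQ103-GFP cells/well; add tebufenozide, 100 nM final; add compound titration; add ATPLite reagent; quantify GFP aggregates by laser scanning cytometry.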
* = called active by the depositor; ? = inconclusive; nt = not tested or not shown; [ ] = dose if it differs, or a comment. Unless noted, calls come from the whole dose curve; as a rule, active = well fitted curve in the direction sought with a large enough effect; inconclusive = small, poorly fitted or top-dose-only effect, or another doubt; inactive = no such curve, though single readings can be large; an effect the other way counts as inactive or inconclusive.

SMILES | ALDH1A1 block | HPGD block | IMPase Li cell | IMPase cell inh | HTT cytoprotect | HTT aggregate
O=C(O)CCN=C1CCCc2ccccc2N1 | 32µM* | -13% | 6%[38.3 µM] | -1 | -29% | -2%
Brc1ccc(C2=N[C@@H](Cc3ccccc3)CO2)cc1 | -12% | -7% | 10% | nt | -56% | nt
CCOc1ccc(S(=O)(=O)Nc2ccc3c(c2)c(C(C)=O)c(C)n3S(=O)(=O)c2ccc(OCC)cc2)cc1 | nt | nt | nt | 2 | nt | nt
Cc1ccc(NC(=O)CC2Nc3cc(C)c(C)cc3NC2=O)c(C)c1 (stereo not drawn) | nt | nt | nt | -3 | nt | nt
Cc1ccccc1NC(=S)NCc1ccc(Cl)cc1 | ? | 16µM* | 7% | nt | 12%[10 µM] | 25%
CCn1c(SCC(=O)Nc2ccc(C(C)=O)cc2)nc2ccccc21 | -2% | -23% | 26%[38.3 µM] | 26 | -18% | ?
C[C@H](N)CCP(=O)(O)O | 14% | nt | -9% | nt | -25% | nt
COCC(=O)N1CCC[C@@]2(CCN(c3ncccn3)C2)C1 | -7% | -16% | 6% | nt | 1% | nt
Cc1ccc(S(=O)(=O)NCc2ccncc2)c(C)c1C | 32µM* | nt | 2% | nt | -22%[10 µM] | -7%[9.22 µM]
Cc1cnc(CNc2ncnc3ccc(-c4ccc(N(C)C)cc4)cc23)cn1 | -11% | nt | 18% | nt | -59% | nt
Cc1ccc(-n2c(C)nc3oc4ccccc4c(=O)c3c2=O)cc1 | 28µM* | ? | 6.3µM* | -18 | -8% | 0%
COc1ccc2cc(-c3cc(C(=O)O)c4ccccc4n3)ccc2c1 | ? | ? | 10µM* | -13 | -165% | 26%
COc1ccc(NC(=O)c2ccc3c(SCC(=O)O)c4c(nc3c2)CCCC4)c(OC)c1 | 7.9µM* | nt | -7% | nt | 3% | 17%
Cc1nn(-c2ccccc2)c2c1C(c1cccs1)C(C#N)=C(N)O2 (stereo not drawn) | 11µM* | ? | -2%[38.3 µM] | 11 | -13% | 9%
O=C(CC1(O)C(=O)N(CCc2ccccc2)c2ccc(Br)cc21)c1ccc(F)cc1 (stereo not drawn) | nt | nt | nt | 3 | nt | nt
CCC(=O)NC(=S)Nc1cccc(NC(=O)CC)c1 | -2% | -8% | -10%[38.3 µM] | -12 | -16% | 8%
O=C(O)CC(SCC(=O)Nc1ccccc1)C(=O)O (stereo not drawn) | ? | nt | -4% | nt | nt | 8%
O=C(CCS(=O)(=O)c1cc(Br)cc2c1N(C(=O)C1CC1)CC2)N1CCN(c2cccc(Cl)c2)CC1 | nt | nt | nt | 6 | nt | nt
O=C(N/N=C/c1ccc(N2CCOCC2)o1)c1cccc([N+](=O)[O-])c1 | 18µM* | -27% | 16% | nt | nt | 13%
Cc1ccccc1NC(=O)Cn1cnc2c(oc3nc4c(cc32)COC(C)(C)C4)c1=O | 22µM* | -10% | 1% | nt | -15%[10 µM] | 20%
Cc1cc(NC(=O)c2ccccc2NS(=O)(=O)c2c(C)c(C)cc(C)c2C)no1 | ? | ? | -21%[38.3 µM] | -11 | -20% | -7%
CC(=O)N1c2ccccc2C(=O)C1N1CCCCC1 (stereo not drawn) | 28µM* | -17% | 0%[38.3 µM] | -1 | 7%[10 µM] | 4%
COc1cc2c(C)nc3c(c(C)nn3-c3ccccc3)c2cc1OC | ? | nt | 11µM* | nt | -21%[10 µM] | -2%[9.22 µM]
CN(C)C(=O)c1ccc(-c2nc(N(C)Cc3ccco3)c3ccccc3n2)cc1 | ? | 13µM* | 7% | nt | -25% | nt
CCC(C)(C)C1CCC2(CC1)NC(=S)N(c1ccccc1)N2 (stereo not drawn) | nt | nt | nt | nt | -18%[10 µM] | -1%[9.22 µM]
C=CCOc1cccc(C2C(C(=O)c3ccco3)=C(O)C(=O)N2Cc2ccncc2)c1 (stereo not drawn) | ? | -6% | 5%[38.3 µM] | -17 | -10%[10 µM] | -9%
CCCc1cc(=O)[nH]c(SCc2cc(C(=O)OC)c(C)o2)n1 | -10% | 16µM* | 12%[38.3 µM] | -3 | -5% | 8%
O=C1CC(N2CCN(S(=O)(=O)c3ccccc3)CC2)C(=O)N1c1ccccc1 (stereo not drawn) | nt | nt | nt | nt | 23%[10 µM] | -6%[9.22 µM]
O=C(O)C[C@@H](C(=O)O)C1c2ccccc2-c2ccccc21 | 9%[13.5 µM] | -9% | 2% | nt | 4%[10 µM] | nt
